Inconclusive results are not listed. Entries that show only a call come without a potency. Values without a mark were called inactive. Activity calls are given as the source filed them. Calls follow the shape of the dose curve; as a rule, active = well fitted inhibition curve with a large enough effect; inconclusive = small, poorly fitted or top-dose-only effect; inactive = no such curve, though single readings can be large or run the other way. Where a SMILES comes first, the peptide text is derived from it. Bridges are numbered along the chain shown (N, C = ends). [ ]: non-standard residue; d: D form. NMeY = CN[CH](Cc1ccc(O)cc1)C(=O)O
tested on: Zika virus NS2B-NS3 protease (unlinked complex); test: Primary screen GU Rhodamine qHTS for Zika virus inhibitors: Unlinked NS2B-NS3 protease assay (AID 1347159); settings: Recombinant ZIKV NS2B-NS3 protease, Rhodamine110 substrate fluorescence; series mostly up to 107 µM; also: nearly all actives have a fitted effect of over 60% in size
Method in brief: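 Enzyme 25 nM in Tris-HCl pH 8.0 + 0.01% Tween 20; compounds up to 114 microM, 15 min RT dark; + Rhod110 substrate 1.5 microM; read t0 and 15 min; delta fluorescence → % inhibition → 4-parameter Hill fit.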
Potency is read from the fitted curve at half-maximal effect.

Compound | Potency | activity change, negative = inhibition
C=CC[C@]12C[C@@H](OC)C(=O)C(OC)=C1O[C@@H](c1cc(OC)c3c(c1)OCO3)[C@@H]2C | inactive | –
Fc1ccc2nc(CCC#Cc3ccccn3)cn2c1 | inactive | –
COc1ccc([C@@H]2OC[C@H]3[C@@H]2CO[C@@H]3c2ccc(OC3OC(CO)C(O)C(O)C3O)c(OC)c2)cc1OC (stereo not given in full) | inactive | –
O=C(CCCCN1CCOCC1)Nc1ccc(-c2cccnc2)cc1 | inactive | –
C=C1CCC2C(C(C)(C)O)CCC2(C)CC(O)C(=C)CCC1O (stereo not given) | inactive | –
C[C@H]1CC[C@@]2(OC1)O[C@H]1CC3C4CC[C@H]5C[C@@H](O)[C@H](O)C[C@]5(C)C4=CC(=O)[C@]3(C)[C@H]1[C@@H]2C (stereo not given in full) | inactive | –
CCCC(=O)C1CCN(c2ncnc3c2CN(C(=O)c2ccc(-c4ccccc4)cc2)CC3)CC1 | inactive | –
Cn1ncnc1COc1nn2c(-c3cc(F)ccc3F)nnc2cc1C(C)(C)C | inactive | –
O=C(O)/C=C/c1cc2c(cc1O[C@@H]1O[C@H](CO)[C@@H](O)[C@H](O)[C@H]1O)OCO2 | inactive | –
C=C[C@H]1CN2CC[C@H]1C[C@@H]2C(O)c1ccnc2ccc(OC)cc12 (stereo not given in full) | inactive | –
O=C(O)c1ccc(OC2OC(CO)C(O)C(O)C2O)cc1 (stereo not given) | inactive | –
CC(C)CN(C[C@@H](O)[C@H](Cc1ccccc1)NC(=O)O[C@@H]1CO[C@H]2OCC[C@H]21)S(=O)(=O)c1ccc(N)cc1 | inactive | –
C=C1[C@H](OC(C)=O)[C@H]2[C@@H](OC(C)=O)[C@](C)(OC(C)=O)C[C@]2(OC(C)=O)C(=O)[C@H](C)/C=C/C(C)(C)C(=O)[C@H](OC(=O)C(C)C)[C@H]1OC(C)=O | inactive | –
COC(C(=O)N1Cc2[nH]nc(NC(=O)c3ccc(N4CCN(C)CC4)cc3)c2C1)c1ccccc1 (stereo not given) | inactive | –
CCC(Nc1ncnc2nc[nH]c12)c1nc2cccc(F)c2c(=O)n1-c1ccccc1 (stereo not given) | inactive | –
C[C@@H]1O[C@@H](O[C@@H]2[C@@H](O)[C@H](O[C@H]3CC[C@@]4(C)C(CC[C@]5(C)C4CC=C4[C@@H]6CC(C)(C)CC[C@]6(C(=O)O[C@@H]6O[C@H](CO)[C@@H](O)[C@H](O)[C@H]6O)CC[C@]45C)C3(C)C)O[C@H](C(=O)O)[C@H]2O)[C@H](O)[C@H](O)[C@H]1O (stereo not given in full) | inactive | –
COC(=O)C1=CO[C@@H](O[C@@H]2O[C@H](CO)[C@@H](O)[C@H](O)[C@H]2O)[C@@H]2[C@@](C)(O)[C@@H](OC(=O)/C=C/c3ccc(O)cc3)C[C@]12O | inactive | –
CCC(C)C1NC(=O)C2CCCN2C(=O)C(NC(C)=O)C(C)OC(=O)C(Cc2ccc(OC)cc2)N(C)C(=O)C2CCCN2C(=O)C(C(C)C)NC1=O (stereo not given) (Ac-TPIVP[NMeY](Me); ester 1-C; configuration not given here) | inactive | –
O=C(CC1C(=O)Nc2ccccc21)OC[C@H]1O[C@@H](OCCc2ccc(O)cc2)[C@H](O)[C@@H](O)[C@@H]1O (stereo not given in full) | inactive | –
CC12CCC3c4ccc(OC5OC(C(=O)O)C(O)C(O)C5O)cc4CCC3C1CCC2O (stereo not given) | inactive | –

Compound | Potency | activity change, negative = inhibition
C/C(=C\CCC1(C)C2CCC(C2)C1(C)O)C(=O)O (stereo not given) | 22.4 µM (active) | –
C[C@@H]1CCC2C(C)(C)[C@H](O)CC[C@]2(C)[C@@]12Cc1c(O)cc3c(c1O2)CNC3=O (stereo not given in full) | inactive | –
C[C@@]12C[C@]3(O)O[C@H](O1)[C@]1(COC(=O)c4ccccc4)[C@H]3C[C@@]12O[C@@H]1O[C@H](CO)[C@@H](O)[C@H](O)[C@H]1O | inactive | –
C[C@@H]1CC[C@]2(C(=O)O[C@@H]3O[C@H](CO)[C@@H](O)[C@H](O)[C@H]3O)CC[C@]3(C)C(=CCC4[C@@]5(C)C[C@@H](O)[C@H](O)[C@](C)(C(=O)O)C5CC[C@]43C)[C@@H]2[C@]1(C)O (stereo not given in full) | inactive | –
CC(C)C(CO)Nc1nc(Nc2cc(N)cc(Cl)c2)c2ncn(C(C)C)c2n1 (stereo not given) | inactive | –
O=C(c1cccc(Cl)c1F)N1CCN(Cc2cccc(Nc3nccs3)n2)CC1 | inactive | –
CC1(C)C=CN2C(=O)C3=CCCN3C(=O)[C@@H]2C[C@@]12Nc1ccccc1C2=O | inactive | –
C[C@@H]1O[C@@H](OC[C@H]2O[C@@H](Oc3cc(O)cc4c3C(=O)C(O)(Cc3ccc(O)cc3)O4)[C@H](O)[C@@H](O)[C@@H]2O)[C@H](O)[C@H](O)[C@H]1O (stereo not given in full) | inactive | –
OC[C@H]1O[C@@H](OC(CCCCc2ccc(O)cc2)CCc2ccc(O)cc2)[C@H](O)[C@@H](O)[C@@H]1O (stereo not given in full) | inactive | –
CC1CCC2(C(=O)O)CCC3(C)C(=CCC4C5(C)CCC(OC(=O)/C=C/c6ccccc6)C(C)(C)C5CCC43C)C2C1C (stereo not given) | inactive | –
CC1(C)CC[C@]23CO[C@@]4(CCC5[C@@]6(C)CC[C@H](O[C@@H]7OC[C@H](O[C@@H]8O[C@H](CO)[C@@H](O)[C@H](O)[C@H]8O)[C@H](O)[C@H]7O[C@@H]7O[C@H](CO)[C@@H](O[C@@H]8O[C@H](CO)[C@@H](O)[C@H](O)[C@H]8O)[C@H](O)[C@H]7O)[C@@](C)(CO)C6CC[C@@]5(C)[C@]4(C)C[C@H]2OC2OCC(O)C(O)C2O)C3C1 (stereo not given in full) | – | 15.7% [at 19.1 µM]
COc1ccc(/C=C\C(=O)O)c(O[C@@H]2O[C@H](CO)[C@@H](O)[C@H](O)[C@H]2O)c1 | inactive | –
COc1c/c(=C2\C=c3ccccc3=N2)[nH]/c1=C\c1[nH]c(C)cc1C | inactive | –
CC(C)(C)NS(=O)(=O)c1cncc(-c2cc(F)c3nc(N)nn3c2)c1 | inactive | –
CC1CC(O)C2(OC1=O)OC1C(O)C3C4CCC5CC(OC6OC(CO)C(O)C(O)C6OC6OC(C)C(O)C(O)C6O)CCC5(C)C4CCC3(C)C1C2C (stereo not given) | inactive | –
COc1ccc(-c2ccc(-c3cn(C(=O)N4CCCCC4c4ccccc4)nn3)cc2)cc1 (stereo not given) | inactive | –
CC(C)=CCC[C@](C)(O[C@@H]1O[C@H](CO[C@@H]2O[C@H](CO)[C@@H](O)[C@H](O)[C@H]2O)[C@@H](O)[C@H](O)[C@H]1O)C1CC[C@]2(C)[C@@H]1[C@H](O)CC1[C@@]3(C)CC[C@H](O[C@@H]4O[C@H](CO)[C@@H](O)[C@H](O)[C@H]4O[C@@H]4O[C@H](CO)[C@@H](O)[C@H](O)[C@H]4O)C(C)(C)[C@@H]3CC[C@]12C (stereo not given in full) | inactive | –
CN1CCN(c2ccc(C(=O)Nc3n[nH]c4ccc(Cc5cc(F)cc(F)c5)cc34)c(NC3CCOCC3)c2)CC1 | inactive | –
COc1c2c(c(C)c3c1C(=O)OC3)OC1(C)CC(O)C(C(C)(C)O)C(C)(CCC(=O)O)C1C2 (stereo not given) | inactive | –
C=C(C)C(=O)OC1C(OC(C)=O)/C(C=O)=C\CC/C(CO)=C/C2OC(=O)C(=C)C21 (stereo not given) | inactive | –

From PubChem BioAssay (NCATS)
